Assay results: PubChem BioAssay AID743279 (National Center for Advancing Translational Sciences (NCATS), 2014)
Among all 360,000 compounds or so, about 17,000 (4.7%) were called active. Roughly 5% stayed inconclusive and do not appear here. For the sample, actives were picked, then their nearest neighbours and some compounds at random. A number with no mark means an inactive call. No stated cut-off is given here; in the data, active means activity change below about -50%; inconclusive means mostly about -30% to -49%; inactive means weaker than that.

Test: qHTS for Inhibitors of Inflammasome Signaling: IL-1-beta AlphaLISA Primary Screen
Details: THP-1 LPS/ATP IL-1B secretion, 16 h; at 57.5 µM, stronger effect = lower value
In short: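 Secreted IL-1B measured by AlphaLISA bead assay after 16 h compound exposure of THP-1 cells; compounds (final up to 57.5 uM) added 1 h before LPS (250 ng/mL) and ATP (1.25 mM) stimulation; lower signal means less secretion.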
On the % scale 0 is the no-effect control and ±100 the full control effect.

| SMILES | activity change |
| --- | --- |
| N#Cc1c(N)n(CCOC(=O)c2ccc(Cl)cc2)c2nc3ccccc3nc12 | -16.3% |
| Cc1ccc(C(=O)NNC(=O)OC(C)(C)C)c(Cl)c1 | -7.82% |
| COc1cccc(NC(=O)CSc2nccn(-c3ccc4c(c3)OCCO4)c2=O)c1 | -15.5% |
| CCN(CCCNC(=O)CCn1c(=O)[nH]c2ccsc2c1=O)c1ccccc1 | -7.98% |
| COc1ccc(NC(=O)CN(C)C(=O)CNC(=O)C2CCCCC2)cc1 | inactive |
| Cc1cccc(CN2CCN(C3CN(Cc4cn(Cc5cc(C)cc(C)c5)nn4)S(=O)(=O)C3)CC2)c1 (stereo not drawn) | -18.8% |
| Nc1cccc2c1C(=O)N(Cc1nnc(-c3ccccc3Br)o1)C2=O | -5.13% |
| O=C(/C=C/c1cn(-c2ccccc2)nc1-c1ccc2c(c1)OCCO2)NCCCN1CCOCC1 | -92.2% (active) |
| COc1ccc(OC)c(S(=O)(=O)n2c([N+](=O)[O-])cnc2C)c1 | 0.96% |
| CN(C)C(=O)c1nc2ccc(Cl)cn2c1CNCc1cccc(OC(F)(F)F)c1 | 32.2% |
| CC(C)Oc1ccc(Oc2ccc(C(F)(F)F)cn2)cc1 | -23.6% |
| CCCC(C(=O)N1CCOCC1)N1C(=O)C2C3C=CC(C3)C2C1=O (stereo not drawn) | -7.71% |
| O=C(Nc1ccc(OCCO)cc1)c1csc([C@H]2C[C@H](O)[C@@H](CO)O2)n1 | 4.57% |
| Cc1ccccc1-c1nc(NC(C)C)nc2cc(-c3ccccc3)sc12 | 19.3% |
| O=C(NCCOc1ccccc1)c1ccccc1F | -17.7% |
| COC(=O)c1ccc2nc(-c3ccc(F)cc3)c(Cc3ccc(C)cc3)n2c1 | 14.8% |
| CSCCC(NC(=O)c1ccco1)C(=O)NCCc1ccc(F)cc1 (stereo not drawn) | -9.3% |
| C[C@H](CO)N1C[C@H](C)[C@@H](CN(C)S(=O)(=O)c2ccc(Oc3ccccc3)cc2)OCc2cn(nn2)CCCC1=O | 4.67% |
| CCCCCCSc1ccc([C@@H]2[C@H]3C(=O)N(CC)C(=O)[C@H]3[C@]3(C(=O)OC)CCCCN23)cc1 | 144% |
| N#Cc1c(N)nc2c3c(sc(=N)c2c1N)NC(=O)CC3c1ccccc1Cl (stereo not drawn) | 36.3% |
| CCCCc1nc2ccc(F)cc2cc1C | 8.78% |
| CC1(C(=O)NCc2ccccc2)CN(S(C)(=O)=O)CC(=O)N1CC(F)(F)F (stereo not drawn) | 30.7% |

| SMILES | activity change |
| --- | --- |
| CCOc1ccc(NC(=O)CN(C)C(=O)CSc2ccccc2)cc1OCC | 5.24% |
| Nc1ccccc1-c1nc2ccncc2[nH]1 | -6.01% |
| COc1cccc(OCc2nnc3n2N=C(c2ccccc2)C(CC(=O)O)S3)c1 (stereo not drawn) | 29.1% |
| CN(C)CCCOc1ccc(-c2ccc3nccn3c2)cn1 | -5.3% |
| Cc1ccc(S(=O)(=O)NN=C2CC(C)(C)CC(=O)C2(C)C)cc1 | 0.854% |
| CCOC(=O)/C=C/C(=O)OCC(=O)NC(c1ccccc1)c1ccccc1 | -96.9% (active) |
| CC1(C(=O)NS(=O)(=O)Cc2cccc(Cl)c2)CCN1C(=O)Cc1ccc(Cl)cc1Cl (stereo not drawn) | -21.1% |
| O=C(NCCc1cccc(F)c1)C1CC(O)CN1C(=O)Nc1ccccc1 (stereo not drawn) | 22.4% |
| COC(=O)CCCCC1=CCC2C(=O)C=C(O)C2C1 (stereo not drawn) | 46.8% |
| COc1ccc(CNC(=O)c2ccc(-c3cccnc3)c3ccoc23)cc1OC | -14.6% |
| CS(=O)(=O)N1CCc2nc(-c3ccccc3)sc2C1 | 54.3% |
| CC(C)CNC(=O)C1(C)CCCN1C(=O)CSc1ccccc1 (stereo not drawn) | 24.3% |
| CCOc1cc(-c2nc3cc(C)ccn3c2NCC2CCCO2)ccc1O (stereo not drawn) | 2.58% |
| Cc1cc(C)c(S(=O)(=O)N(C)CC(=O)NCC2CCCO2)c(C)c1 (stereo not drawn) | 4.54% |
| O=C1c2cccnc2C(=O)N1Cc1cccs1 | 21.3% |
| Cc1cc(-c2nnc(SCC(=O)Nc3ccc(F)cc3)n2N)n[nH]1 | 20.7% |
| CCOc1cc(/C=N/NC(=O)c2c(C)nc3ccc(Cl)cn23)ccc1O | 11.7% |
| COc1cccc(CNC(=O)CN2C(=O)NC(Cc3ccccc3)(c3ccccc3)C2=O)c1 (stereo not drawn) | -58.8% (active) |
| CC(=O)c1c(C)[nH]c(C(=O)COC(=O)CCOc2ccc(C)cc2)c1C | -89.1% (active) |
| CC(C)(COC(=O)Nc1ccccc1)COC(=O)Nc1ccccc1 | -50.5% (active) |
| CCOC(=O)[C@]12CCC=C1N(CCC1=CCCCC1)C(=O)[C@H](CC(=O)NCc1ccc(C)o1)C2 | 13.9% |
| CC(=O)Oc1c(C(=O)c2nnc(C)o2)c(=O)n(Cc2ccccc2)c2ccccc12 | -63.6% (active) |

| SMILES | activity change |
| --- | --- |
| O=C(/C=C/c1cccs1)c1cc(Cl)ccc1OC(=O)N1CCOCC1 | -111% (active) |
| O=C(NCc1nnnn1-c1ccc(Cl)cc1)c1ccc([N+](=O)[O-])o1 | -76.1% (active) |
| CCOc1ccc(CNC(=O)C2CCCN(c3nnc(C)c4c(C)n(-c5ccccc5)nc34)C2)cc1 (stereo not drawn) | 17.4% |
| COc1ccc(CCNC(=O)COC(=O)c2cnc(Cl)c(Cl)c2)cc1 | -11.2% |
| O=C(Cn1cc(C(=O)C2CC2)c2ccccc21)Nc1ccccc1Cl | -2.81% |
| CCc1ccc(OC2(C)CCN(CCOc3ccc(C)cc3)C2)cc1 (stereo not drawn) | -10% |
| CC(=O)c1c(N2CCN(c3ccc(F)cc3)CC2)nc(=S)n(-c2ccccc2)c1C | -79.7% (active) |
| CCC1(C)COC(c2ccc(OC)c(OC)c2)OC1 (stereo not drawn) | 10.5% |
| O=C(c1ccc(Cl)c([N+](=O)[O-])c1)N1CCN(c2ccccc2)CC1 | -26.9% |
| OC(c1ccccc1)c1nc(/C=C/c2ccc(C(F)(F)F)cc2)cs1 (stereo not drawn) | 15.3% |
| CN1C(=O)c2ccc(C(=O)Nc3ccc(Br)cn3)cc2C1=O | -0.113% |
| CCOC(=O)C(Cc1ccc(N)cc1)N1C(=O)c2ccccc2C1=O (stereo not drawn) | 12.1% |
| Cc1ccc(Cc2c(-c3ccco3)nc3ccc(Cl)cn23)cc1 | -76.3% (active) |
| CCCc1nc2sc3c(c2c(=O)n1NC(=O)CCCl)CCCC3 | -96.6% (active) |
| CCOC(=O)c1c(CN2CCOCC2)n(-c2ccccc2)c2ccc(O)cc12 | -54.1% (active) |
| Cc1nc(C(F)(F)F)ccc1C(=O)N1CCC1(C)C(=O)NS(=O)(=O)c1ccccc1Cl (stereo not drawn) | 27.9% |
| COc1cccc(CNc2nc(NCc3ccccc3OC)nc3ccsc23)c1 | -75.5% (active) |
| C=CCNC(=O)/C(=C\c1cccc([N+](=O)[O-])c1)NC(=O)c1ccccc1 | 11.9% |
| CCOC(=O)C(C(=O)OCC)C(C#N)c1ccccc1 (stereo not drawn) | -20.8% |
| COc1ccc(-c2oc(/N=C/N3CCCC3)c(C#N)c2-c2ccc(OC)cc2)cc1 | -12.8% |
| COc1ccc(NC(=O)N2CCCC(C(=O)Nc3ccccc3OC)C2)cc1 (stereo not drawn) | -1.11% |
| Cc1cc(C)n(-c2nc(C(F)(F)F)nc3ccccc23)n1 | 21.5% |

| SMILES | activity change |
| --- | --- |
| CC(C)Cc1nnc(N)s1 | -2.84% |
| COc1ccc(NC(=S)NC2CCS(=O)(=O)C2)cc1 (stereo not drawn) | 7% |
| Cc1cc(C)c2c(NC(=O)C3CC3)nn(C)c2n1 | -2.02% |
| O=C(COC(=O)/C=C/c1ccc(OC(F)F)cc1)NC1CCCCC1 | 17.5% |
| O=[N+]([O-])c1ccc(C=NN=Cc2ccc([N+](=O)[O-])cc2)cc1 | -8.06% |
| O=C(NNc1c2ccccc2nc2ccccc12)c1cc2ccccc2cc1O | -60.2% (active) |
| COc1ccc(-c2csc(Nc3cccc(C)n3)n2)cc1OC | -7.72% |
| CCOC(=O)C1C(C)C(C(C)(C)C)N(S(=O)(=O)c2ccc(C)cc2)C1c1ccccc1 (stereo not drawn) | -15.7% |
| CCCCN1CC(N2CCN(Cc3cccc(C)c3)CC2)CS1(=O)=O (stereo not drawn) | -1.82% |
| O=C(Nn1c(SCc2ccc([N+](=O)[O-])cc2)nc2ccccc2c1=O)c1ccc(F)cc1 | -1.43% |
| Nc1ccccc1Sc1cc(Cl)nnc1Cl | 4.28% |
| N#CC1=C(N)Oc2cc(O)ccc2C1C1CCCCC1 (stereo not drawn) | 50.4% |
| Cc1ccccc1S(=O)(=O)NC(=O)C1(C)CCN1C(=O)Cc1ccc(Cl)cc1Cl (stereo not drawn) | -18.4% |
| CC(C)OC(=O)CC(=O)CC(O)c1cccc([N+](=O)[O-])c1 (stereo not drawn) | 19.7% |
| CCN(CC)c1ncnc2c1ncn2[C@H]1CN(Cc2cccs2)C[C@@H](CO)O1 | -12% |
| Cc1ccc(Cn2c(C)nc3c(c2=O)c2nc4ccccc4nc2n3Cc2ccco2)cc1 | -83.5% (active) |
| O=S(=O)(NCC1CCCO1)c1cnc(Cl)c(Cl)c1 (stereo not drawn) | -65.5% (active) |
| C#CCOCCOCCOCCNc1nc(N2CCN(C(=O)[C@H](CCC(=O)O)n3cc(CN)nn3)CC2)nc(N2CCN(C(=O)[C@H](CCC(=O)O)n3cc(CN)nn3)CC2)n1 | 25.6% |
| O=C(Cn1cc(-c2nnnn2-c2ccc(Cl)cc2)c(=O)c2ccccc21)c1ccccc1 | 33.2% |
| CCc1nc2c(OCCOc3ccc(F)cc3)cccn2c1N(C)C(=O)c1ccccc1F | -11.7% |
| COC(=O)C[C@@H]1C=C[C@@H](NC(=O)c2cccnc2)[C@@H](CO)O1 | 2.57% |
| CN(C)c1ccc(C(CC(=O)O)C(=O)O)cc1 (stereo not drawn) | 15% |
